BoNT F protease: BoNT/F light chain protease inhibitors, primary screen, biochemical, flow cytometry, MLPCN library; Botulinum neurotoxin type F light chain protease (Clostridium botulinum); Multiplex microsphere protease cleavage assay; inhibition, % at 10 µM; 360,000 tested, 0.22% active; AID 588497, 2011; in the data active = inhibition above about 35%, passing the limit was not always enough; inconclusive = no clear call, values can overlap the other calls; also: plate controls were buffer without enzyme for full effect and enzyme alone for no effect
Anthrax LF inh2: Bacillus anthracis LF protease inhibitors, primary screen, biochemical, multiplex microsphere, MLPCN library. inhibition, % at 10 µM. 360,000 tested, 0.12% active. AID 588501, 2011. multiplex microsphere protease cleavage assay; also: plate controls were buffer without enzyme for full effect and enzyme alone for no effect
Target sequence (P15917 whole entry, looked up): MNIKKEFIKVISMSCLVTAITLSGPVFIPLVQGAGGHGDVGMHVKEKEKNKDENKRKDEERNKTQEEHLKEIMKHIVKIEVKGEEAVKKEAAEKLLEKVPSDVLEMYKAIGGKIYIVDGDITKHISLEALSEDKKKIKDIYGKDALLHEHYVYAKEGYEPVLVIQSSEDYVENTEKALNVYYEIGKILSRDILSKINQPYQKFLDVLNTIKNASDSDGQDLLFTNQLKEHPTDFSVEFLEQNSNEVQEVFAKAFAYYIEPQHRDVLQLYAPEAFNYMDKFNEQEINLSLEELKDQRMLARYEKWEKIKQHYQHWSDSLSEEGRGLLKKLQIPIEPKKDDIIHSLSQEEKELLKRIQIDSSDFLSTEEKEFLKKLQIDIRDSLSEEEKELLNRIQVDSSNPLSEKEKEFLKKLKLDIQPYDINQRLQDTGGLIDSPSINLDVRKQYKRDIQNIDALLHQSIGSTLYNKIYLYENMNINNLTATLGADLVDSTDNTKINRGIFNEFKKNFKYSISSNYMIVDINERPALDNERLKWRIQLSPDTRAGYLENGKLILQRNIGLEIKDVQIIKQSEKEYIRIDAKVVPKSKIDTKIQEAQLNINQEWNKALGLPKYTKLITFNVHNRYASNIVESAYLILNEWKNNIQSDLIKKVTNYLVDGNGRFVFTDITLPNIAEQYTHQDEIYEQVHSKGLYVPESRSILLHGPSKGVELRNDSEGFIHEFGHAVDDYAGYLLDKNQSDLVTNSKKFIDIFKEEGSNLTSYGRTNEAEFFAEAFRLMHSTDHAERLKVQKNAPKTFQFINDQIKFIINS
Autofluor counter: compound fluorescence in toxin protease inhibitor counterscreen | fluorescence intensity (test concentration not listed) | 360,000 tested, 3.1% active | compound autofluorescence counterscreen, microsphere flow cytometry; active compounds read high; in the data active = fluorescence intensity above about 16000; inconclusive = no clear call, values can overlap the other calls
BoNT A protease: BoNT/A light chain protease inhibitors, primary screen, biochemical, flow cytometry, MLPCN library | Botulinum neurotoxin type A light chain protease (Clostridium botulinum A str. ATCC 3502) | AID 588499, 2011 | multiplex microsphere protease substrate cleavage | 360,000 tested, 0.17% active | inhibition, % at 10 µM; also: plate controls were buffer without enzyme for full effect and enzyme alone for no effect
3CLpro inhibitor: SARS-CoV 3CLpro protease inhibitors, primary screen, biochemical, quenched FRET; Replicase polyprotein 1ab (Severe acute respiratory syndrome coronavirus), P0C6X7; recombinant SARS-CoV 3CLpro, quenched FRET peptide cleavage; inhibition, % at 6 µM; 290,000 tested, 0.14% active; in the data active = inhibition above about 12%
CCHF vOTU inh: CCHFV vOTU protease inhibitors, primary screen, biochemical, Pep-AMC substrate, fluorescence; Crimean-Congo hemorrhagic fever virus L polyprotein viral ovarian tumor (vOTU) protease …; inhibition, % at 11.5 µM; 370,000 tested, 0.55% active; in the data active = inhibition above about 30%; also: 0% = vehicle wells with enzyme and 100% = no enzyme wells
* marks the source's active call; other numbers are inactive results. Only some compounds are listed: those with a hit (about 3.9% of all), similar ones and a draw of the others. Rule as the data show it, unless noted: active = inhibition above about 30%; inconclusive = no clear call, values can overlap the other calls; inactive = below that.

What do the screens show for `c1ccc(-c2nc3ccccc3nc2-c2ccc(CN3CCC4(CC3)CNc3ccccc34)cc2)cc1`?
CCHF vOTU inh: 10

Results for COc1ccc(C(=O)NCCN2C(=O)C3C4C=CC(C4)C3C2=O)cc1OC (centres undefined) ?
CCHF vOTU inh: 2

How did CCNS(=O)(=O)c1ccc2c(c1)n(C)c(=O)n2C do in these assays?
BoNT F protease: 2; Anthrax LF inh2: 1; Autofluor counter: 22262*; BoNT A protease: 4; 3CLpro inhibitor: -2; CCHF vOTU inh: 5

How did CCC1Oc2ccc(C)cc2N(CC(=O)NCc2cc(OC)ccc2OC)C1=O (centres undefined) do in these assays?
BoNT F protease: 6; Anthrax LF inh2: 6; Autofluor counter: 7638; BoNT A protease: 1; 3CLpro inhibitor: -1; CCHF vOTU inh: -11

How did CCN(CC)S(=O)(=O)c1ccc(-c2nnc(SCC(C)=O)o2)cc1 do in these assays?
BoNT F protease: -5; Anthrax LF inh2: 1; Autofluor counter: 16485*; BoNT A protease: -1; 3CLpro inhibitor: -1; CCHF vOTU inh: 2

Results for CCCCOC(=O)Nc1cccc(Cl)c1C ?
BoNT F protease: -4; Anthrax LF inh2: -3; Autofluor counter: 21233*; BoNT A protease: -2; 3CLpro inhibitor: 1; CCHF vOTU inh: -2

What do the screens show for `N#Cc1cc2c(nc1SCC(=O)Nc1nccs1)CCCCC2`?
BoNT F protease: -5; Anthrax LF inh2: -7; Autofluor counter: 20116*; BoNT A protease: -3; 3CLpro inhibitor: -2; CCHF vOTU inh: -7

Results for CCc1nnc(NC(=O)CN2CCN(Cc3ccccc3C)CC2)s1 ?
3CLpro inhibitor: 3; CCHF vOTU inh: 12

Results for CCCCC(c1nc2ccccc2[nH]1)n1c(-c2ccccc2)nc2cc(C)c(C)cc21 (centres undefined) ?
BoNT F protease: -19; Anthrax LF inh2: 0; Autofluor counter: 6080; BoNT A protease: -2; CCHF vOTU inh: 15

Results for COc1ccc(-c2sc(NC(=O)c3ccc(C)cc3)nc2-c2ccc([N+](=O)[O-])cc2)cc1 ?
BoNT F protease: 12; Anthrax LF inh2: 27; Autofluor counter: 3382; BoNT A protease: 19; 3CLpro inhibitor: -1; CCHF vOTU inh: 2

How did O=C(NC1CCCCN(Cc2cccc(C(F)(F)F)c2)C1=O)c1cccc(F)c1 (centres undefined) do in these assays?
CCHF vOTU inh: 7

Results for Cc1ccc(S(=O)(=O)N2CCCCC2C(=O)NCc2ccco2)cc1 (centres undefined) ?
BoNT F protease: -4; Anthrax LF inh2: -5; Autofluor counter: 4340; BoNT A protease: 1; 3CLpro inhibitor: -1; CCHF vOTU inh: 3

What do the screens show for `Fc1ccc(CNc2ccc(CNc3ncn[nH]3)cc2)cc1`?
BoNT F protease: 4; Anthrax LF inh2: -4; Autofluor counter: 21380*; BoNT A protease: 6; 3CLpro inhibitor: -5; CCHF vOTU inh: -14

What do the screens show for `N#Cc1cc(Sc2ccccn2)c(Sc2ccccn2)cc1C#N`?
BoNT F protease: -4; Anthrax LF inh2: 2; Autofluor counter: 17696*; BoNT A protease: -3; 3CLpro inhibitor: 0; CCHF vOTU inh: -5

How did CCc1cccc(NC(=O)C2CC2c2ccccc2)c1 (centres undefined) do in these assays?
BoNT F protease: 36*; Anthrax LF inh2: 10; Autofluor counter: 4084; BoNT A protease: 0; 3CLpro inhibitor: 5; CCHF vOTU inh: -1

How did N#Cc1ccc(Cn2ccc3ccc(-c4ccc5ccn(C(=O)C6CCCCC6)c5c4)cc32)cc1 do in these assays?
CCHF vOTU inh: 11

What do the screens show for `CCC1Oc2ccccc2N(CC(=O)Nc2ccccc2OC)C1=O` (centres undefined)?
BoNT F protease: 5; Anthrax LF inh2: -1; Autofluor counter: 22225*; BoNT A protease: inconclusive; 3CLpro inhibitor: -3; CCHF vOTU inh: -12

How did O=C(NCc1cc(C(F)(F)F)cc(C(F)(F)F)c1)C1CC(c2c(Cl)cccc2Cl)=NO1 (centres undefined) do in these assays?
BoNT F protease: -6; Anthrax LF inh2: -2; Autofluor counter: 3970; BoNT A protease: 1; 3CLpro inhibitor: 6; CCHF vOTU inh: 17

From PubChem BioAssay
